The source of these data is PubChem BioAssay (EPA / NIEHS).

Calls of active or inactive are those of the source. The calls were made as follows: active = hit-call score of the fitted dose curve at least 0.9, where 1 is the maximum; inactive = score below 0.9.

Usually AC50 stands for the concentration at which the activity in the assay is half-maximal.

Assay [1] is described as follows: ATG_CRE_CIS: Attagene CIS-FACTORIAL HepG2 Assay for human cAMP Responsive Element (CRE) binding protein 3 (AID 2282926). The conditions noted are these: HepG2 CRE cis-reporter, Attagene multiplexed mRNA; actives raise or lower the signal. Put shortly: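 HepG2 cells transiently transfected with a multiplexed reporter library (CRE-driven unit among them) were dosed for 24 h. Reporter mRNA was quantified by RT-PCR, fluorescent labelling, HpaI digestion and capillary electrophoresis, with bidirectional fitting against DMSO baseline.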

Assay [2] concerns the target CCAAT/enhancer-binding protein beta (Homo sapiens) (UniProt P17676). Description: ATG_C_EBP_CIS: Attagene CIS-FACTORIAL HepG2 Assay for human CCAAT/Enhancer Binding Protein (C/EBP) beta (AID 2282927). Particulars: HepG2 Attagene cis-factorial transcription factor reporter; actives raise or lower the signal. Put shortly:
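HepG2, transient MRTU transfection, 24 h treatment. RT-PCR plus CE fluorescence; DMSO negative control, bidirectional fit.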

Assay [3] in a line: ATG_CMV_CIS: Attagene CIS-FACTORIAL HepG2 Assay for human CMV (Internal Marker) (AID 2282928).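 Also: endpoint acts as a background internal control marker rather than a target.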 Particulars: HepG2 CMV promoter reporter, transcription factor profiling; actives raise or lower the signal. Summed up:
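HepG2 cells transiently transfected with multiple cis-regulated reporter units; 24 h compound exposure. Reporter mRNA quantified by RT-PCR, 6-FAM primer-extension labeling, HpaI digestion and capillary electrophoresis; bidirectional fitting against DMSO baseline.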

Assay [4] in a line: ATG_DR4_LXR_CIS: Attagene CIS-FACTORIAL HepG2 Assay for human Liver X Receptor (LXR), DR4 submotif (AID 2282929). Particulars: HepG2 Attagene DR4 cis-reporter, mRNA transcription; actives raise or lower the signal. Put shortly:
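HepG2 cells transiently transfected with cis-promoter-driven multiplexed reporter units (DR4 element) were dosed for 24 h. Reporter mRNA was quantified by RT-PCR, fluorescent primer extension, HpaI digestion and capillary electrophoresis; bidirectional fitting versus DMSO baseline.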

Assay [5] has as its target Aryl hydrocarbon receptor (Homo sapiens) (UniProt P35869). Nature of the assay: ATG_Ahr_CIS: Attagene CIS-FACTORIAL HepG2 Assay for human Aryl Hydrocarbon Receptor (Ahr) (AID 2282930). The conditions noted are these: HepG2 AhR cis-factorial reporter transcription; actives raise or lower the signal. Summed up: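 Endogenous factor activity is tracked through cis-promoter reporter units transfected into HepG2 cells. Transcript levels at 24 h are read by fluorescent RT-PCR and capillary electrophoresis, with activity in either direction scored relative to DMSO.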

Assay [6] in a line: ATG_AP_1_CIS: Attagene CIS-FACTORIAL HepG2 Assay for human Activator Protein 1 (AP-1) (AID 2282931). Particulars: HepG2 Attagene cis-factorial AP-1 reporter mRNA; actives raise or lower the signal. Put shortly:
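HepG2 cells transiently transfected with cis-element-driven multiplex reporter units; 24 h compound exposure. Reporter mRNA quantified by RT-PCR, FAM-labelled fragments resolved by capillary electrophoresis; bidirectional fit versus DMSO baseline.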

Assay [7] is described as follows: ATG_AP_2_CIS: Attagene CIS-FACTORIAL HepG2 Assay for human Activator Protein 2 (AP-2) (AID 2282932). Particulars: HepG2 AP-2 cis-reporter, Attagene transcription factor profiling; actives raise or lower the signal. Summed up: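 Multiplexed mRNA reporter assay in HepG2: cis-regulated units report endogenous factor activity after 24 h treatment. Fluorescence from capillary electrophoresis of RT-PCR products gives the signal, with DMSO as baseline.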

A short description of assay [8]: ATG_BRE_CIS: Attagene CIS-FACTORIAL HepG2 Assay for human Bone Morphogenetic Protein (BMP) Response Element (BRE) (AID 2282933). Particulars: HepG2 BMP response element reporter, Attagene transcription factor profiling; actives raise or lower the signal. Put shortly: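 Endogenous transcription factor activity at a BMP response element was monitored in transfected HepG2 cells 24 h after dosing. Fluorescent RT-PCR products were resolved by capillary electrophoresis, and activity was fitted in both directions versus DMSO.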

Assay [9] deals with Retinoic acid receptor alpha (Homo sapiens) (UniProt P10276). Nature of the assay: ATG_DR5_RAR_CIS: Attagene CIS-FACTORIAL HepG2 Assay for human Retinoic Acid Receptor Alpha (RARE), DR5 submotif (AID 2282934). The conditions noted are these: HepG2 Attagene cis-factorial RARE DR5 reporter, mRNA; actives raise or lower the signal. Summed up:
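After 24 h of chemical exposure, transiently transfected HepG2 cells were lysed for total RNA; the DR5-regulated reporter transcript was quantified via RT-PCR and capillary electrophoresis, with activity fitted bidirectionally against DMSO.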

Assay [10] has as its target Transcription factor E2F1 (Homo sapiens) (UniProt Q01094). Description: ATG_E2F_CIS: Attagene CIS-FACTORIAL HepG2 Assay for human E2F Transcription Factor 1 (AID 2282935). Particulars: HepG2 Attagene cis-reporter, E2F reporter RNA transcripts; actives raise or lower the signal. Put shortly: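 Measures reporter transcript levels via RT-PCR with capillary electrophoresis detection in HepG2 cells harboring cis-regulated reporter units; 24 h post-dose; bidirectional curve fitting with DMSO as baseline.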

Assay [11] in a line: ATG_E_Box_CIS: Attagene CIS-FACTORIAL HepG2 Assay for human Enhancer Box (E-box) (AID 2282936). Particulars: HepG2 E-box cis-reporter transcription, actives raise or lower the signal. Summed up:
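First, HepG2 cells receive multiple cis-regulated reporter constructs by transient transfection. Next, chemicals are applied for 24 h. Finally, reporter mRNA is quantified via RT-PCR and capillary electrophoresis, with DMSO as baseline.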

A short description of assay [12]: ATG_M_61_CIS: Attagene CIS-FACTORIAL HepG2 Assay for M61 Transcription Factor (Internal Marker) (AID 2282937). Particulars: HepG2 Attagene CIS-FACTORIAL M61 internal marker reporter; actives raise or lower the signal. Put shortly:
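HepG2 cells transiently transfected with cis-element-driven multiple reporter transcription units, dosed for 24 h. Reporter mRNA measured by RT-PCR, 6-FAM primer-extension labelling, HpaI digestion and capillary electrophoresis; bidirectional fit versus DMSO baseline.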

A short description of assay [13]: ATG_EGR_CIS: Attagene CIS-FACTORIAL HepG2 Assay for human Early Growth Response 1 (EGR1) (AID 2282938). Particulars: HepG2 Attagene CIS-FACTORIAL EGR reporter mRNA; actives raise or lower the signal. Summed up: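 HepG2 cells transiently transfected with cis-promoter-driven multiplexed reporter transcription units; reporter mRNA measured 24 h after compound dosing by RT-PCR, 6-FAM primer extension, HpaI digestion and capillary electrophoresis. Bidirectional fit versus DMSO baseline.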

The nature of assay [14]: ATG_M_19_CIS: Attagene CIS-FACTORIAL HepG2 Assay for M19 Transcription Factor (Internal Marker) (AID 2282939). Particulars: HepG2 Attagene CIS-FACTORIAL M19 internal marker reporter; actives raise or lower the signal. Summed up: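 Background-control endpoint from a multiplexed HepG2 reporter panel. Cells carrying cis-regulated reporter constructs are treated 24 h, then reporter transcripts are amplified, fluorescently labelled and sized by capillary electrophoresis. DMSO defines baseline.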

The nature of assay [15]: ATG_ERE_CIS: Attagene CIS-FACTORIAL HepG2 Assay for Estrogen Response Element (ERE) (AID 2282940). The conditions noted are these: HepG2 ERE cis-reporter, Attagene RNA transcript; actives raise or lower the signal. Summed up: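 Cells used were human hepatoma HepG2, transfected with multiple reporter transcription units under cis-regulatory promoters. Reporter mRNA, read 24 h post-dosing via fluorescent RT-PCR products on capillary electrophoresis, was fitted bidirectionally relative to DMSO.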

A short description of assay [16]: ATG_Ets_CIS: Attagene CIS-FACTORIAL HepG2 Assay for human Erythroblast Transformation Specific (ETS) (AID 2282941). Particulars: HepG2 ETS cis-reporter transcription, actives raise or lower the signal. Summed up:
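HepG2 cells transiently transfected with cis-promoter reporter transcription units were dosed for 24 h; reporter mRNA was measured by RT-PCR, 6-FAM primer extension, HpaI digestion and capillary electrophoresis, with bidirectional fitting against DMSO baseline.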

The target of assay [17] is Hepatocyte nuclear factor 3-beta (Homo sapiens) (UniProt Q9Y261). Description: ATG_FoxA2_CIS: Attagene CIS-FACTORIAL HepG2 Assay for human Forkhead box A2 (FOXA2) (AID 2282942). Particulars: HepG2 cis-reporter transcription factor activity, 24 h; actives raise or lower the signal. Summed up: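 HepG2 cells transiently transfected with multiple cis-regulated reporter transcription units, dosed for 24 h. Reporter mRNA measured by RT-PCR, 6-FAM labelling, HpaI digestion and capillary electrophoresis; bidirectional fitting against DMSO baseline.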
Chain of Hepatocyte nuclear factor 3-beta (Homo sapiens) (Q9Y261 whole entry, looked up): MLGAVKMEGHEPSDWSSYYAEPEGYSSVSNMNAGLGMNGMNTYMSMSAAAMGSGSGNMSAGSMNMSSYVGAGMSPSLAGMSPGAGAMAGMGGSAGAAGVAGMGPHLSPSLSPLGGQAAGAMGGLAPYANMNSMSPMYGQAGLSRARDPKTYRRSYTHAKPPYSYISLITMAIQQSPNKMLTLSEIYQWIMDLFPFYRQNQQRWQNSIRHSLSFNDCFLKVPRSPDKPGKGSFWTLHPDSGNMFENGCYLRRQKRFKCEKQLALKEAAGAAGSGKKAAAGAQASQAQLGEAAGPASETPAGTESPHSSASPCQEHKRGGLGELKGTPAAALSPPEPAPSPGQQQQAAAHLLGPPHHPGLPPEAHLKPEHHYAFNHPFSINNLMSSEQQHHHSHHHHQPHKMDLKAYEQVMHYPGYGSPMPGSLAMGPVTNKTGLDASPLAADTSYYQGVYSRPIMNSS

Assay [18] can be described thus: ATG_FoxO_CIS: Attagene CIS-FACTORIAL HepG2 Assay for human Forkhead box O (FoxO) (AID 2282943). Particulars: HepG2 Attagene cis-reporter, FoxO element, mRNA; actives raise or lower the signal. Put shortly: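 Transfected HepG2 reporter cells exposed to test chemical for 24 h; reporter RNA measured by reverse transcription, PCR and fluorescent capillary electrophoresis; curves fitted for increases and decreases against DMSO.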

Assay [19] is described as follows: ATG_GATA_CIS: Attagene CIS-FACTORIAL HepG2 Assay for human GATA Binding Protein (AID 2282944). The conditions noted are these: HepG2 GATA cis-element reporter, Attagene multiplex mRNA; actives raise or lower the signal. Summed up: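 Endogenous transcription factor activity was captured through cis-promoter-driven reporters in transfected HepG2 cells. After 24 h exposure, reporter transcripts were quantified by RT-PCR with fluorescent capillary electrophoresis, and responses fitted both directions against DMSO.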

A short description of assay [20]: ATG_GLI_CIS: Attagene CIS-FACTORIAL HepG2 Assay for human Zinc Finger Protein GLI1 (AID 2282945). The conditions noted are these: HepG2, Attagene cis-factorial reporter mRNA, GLI element; actives raise or lower the signal. Put shortly: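 Transiently transfected HepG2 cells report endogenous transcription factor activity via cis-element-driven reporter units. After 24 h compound exposure, reporter mRNA was measured by RT-PCR with capillary electrophoresis; bidirectional fitting against DMSO baseline.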

Chain of Aryl hydrocarbon receptor (Homo sapiens) (P35869 whole entry, looked up): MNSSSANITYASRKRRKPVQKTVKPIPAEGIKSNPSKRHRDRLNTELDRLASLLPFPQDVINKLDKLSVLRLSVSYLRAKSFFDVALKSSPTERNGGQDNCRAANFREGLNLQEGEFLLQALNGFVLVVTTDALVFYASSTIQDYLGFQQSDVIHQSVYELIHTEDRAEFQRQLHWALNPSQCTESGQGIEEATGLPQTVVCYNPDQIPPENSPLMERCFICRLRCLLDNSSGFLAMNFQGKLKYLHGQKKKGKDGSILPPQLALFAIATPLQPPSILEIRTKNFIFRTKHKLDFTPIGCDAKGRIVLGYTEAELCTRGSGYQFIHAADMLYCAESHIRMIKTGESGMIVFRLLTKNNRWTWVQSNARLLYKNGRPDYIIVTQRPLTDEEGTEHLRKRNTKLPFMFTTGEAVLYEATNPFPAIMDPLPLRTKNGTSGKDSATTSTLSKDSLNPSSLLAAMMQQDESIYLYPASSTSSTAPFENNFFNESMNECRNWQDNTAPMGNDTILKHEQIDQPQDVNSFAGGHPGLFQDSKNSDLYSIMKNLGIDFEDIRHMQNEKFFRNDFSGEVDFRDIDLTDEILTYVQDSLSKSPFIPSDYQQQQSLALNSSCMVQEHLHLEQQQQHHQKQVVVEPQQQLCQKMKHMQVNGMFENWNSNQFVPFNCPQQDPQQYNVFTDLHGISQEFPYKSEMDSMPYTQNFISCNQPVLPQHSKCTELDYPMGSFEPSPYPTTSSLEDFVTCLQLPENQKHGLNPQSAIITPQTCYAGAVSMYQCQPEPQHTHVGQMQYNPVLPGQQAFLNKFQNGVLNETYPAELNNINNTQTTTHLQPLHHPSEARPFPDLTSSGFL
Chain of Transcription factor E2F1 (Homo sapiens) (Q01094 whole entry, looked up): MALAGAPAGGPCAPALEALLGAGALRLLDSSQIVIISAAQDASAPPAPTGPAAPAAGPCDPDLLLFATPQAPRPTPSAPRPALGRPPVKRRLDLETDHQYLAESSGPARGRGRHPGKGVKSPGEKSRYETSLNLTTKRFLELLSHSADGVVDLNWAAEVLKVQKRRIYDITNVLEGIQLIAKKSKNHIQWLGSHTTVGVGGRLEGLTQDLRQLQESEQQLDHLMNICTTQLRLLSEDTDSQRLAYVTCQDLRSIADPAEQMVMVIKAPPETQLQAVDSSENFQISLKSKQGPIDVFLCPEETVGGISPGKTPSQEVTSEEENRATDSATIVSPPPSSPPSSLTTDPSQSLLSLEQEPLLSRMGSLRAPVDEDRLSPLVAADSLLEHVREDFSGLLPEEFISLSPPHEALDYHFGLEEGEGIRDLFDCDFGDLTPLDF
Chain of CCAAT/enhancer-binding protein beta (Homo sapiens) (P17676 whole entry, looked up): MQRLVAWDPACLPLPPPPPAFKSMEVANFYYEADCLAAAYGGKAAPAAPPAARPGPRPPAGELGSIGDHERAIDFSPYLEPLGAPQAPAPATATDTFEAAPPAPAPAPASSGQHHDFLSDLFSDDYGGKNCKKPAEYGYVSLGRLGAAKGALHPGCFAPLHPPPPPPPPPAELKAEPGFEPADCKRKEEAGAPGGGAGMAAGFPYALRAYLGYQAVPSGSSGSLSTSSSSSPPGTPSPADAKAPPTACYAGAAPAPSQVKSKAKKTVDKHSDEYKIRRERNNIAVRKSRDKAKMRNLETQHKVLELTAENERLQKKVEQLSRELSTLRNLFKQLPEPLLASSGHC
Chain of Retinoic acid receptor alpha (Homo sapiens) (P10276 whole entry, looked up): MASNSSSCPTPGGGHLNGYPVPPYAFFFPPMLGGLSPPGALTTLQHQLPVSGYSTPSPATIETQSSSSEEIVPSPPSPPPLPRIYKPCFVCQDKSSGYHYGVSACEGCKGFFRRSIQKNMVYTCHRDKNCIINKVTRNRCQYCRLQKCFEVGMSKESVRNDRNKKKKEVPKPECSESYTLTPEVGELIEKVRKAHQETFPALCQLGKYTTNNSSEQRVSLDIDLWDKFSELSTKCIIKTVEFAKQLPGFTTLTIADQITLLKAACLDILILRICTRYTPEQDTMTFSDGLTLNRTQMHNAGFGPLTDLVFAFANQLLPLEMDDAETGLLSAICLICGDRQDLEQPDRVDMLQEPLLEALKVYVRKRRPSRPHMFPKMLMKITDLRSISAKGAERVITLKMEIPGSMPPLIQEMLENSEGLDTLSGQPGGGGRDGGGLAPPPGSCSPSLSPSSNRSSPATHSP

For the compound `CCCCCCCC(C)=O`, the result in [1], in assay [2], in [3], in [4], in [5] and in assay [6] was inactive. Also, the compound was called inactive in [7], in [8], in [9], in assay [10], in assay [11] and in [12]. In addition, the result in [13], in [14], in assay [15], in assay [16], in [17] and in assay [18] was inactive. Besides, the compound was classed as inactive in assay [19] and in [20].
Take `CC(=O)OCCC1CCCCC1`: the outcome in [1], in assay [2], in assay [3], in assay [4], in assay [5] and in assay [6] was inactive. In addition, the call in assay [7], in assay [8], in assay [9], in assay [10], in [11] and in [12] was inactive. The outcome in [13], in [14], in [15], in assay [16], in assay [17] and in assay [18] was inactive. In addition, the result in assay [20] was inactive.
Turning to `CC1(C)O[C@@H]2C[C@H]3[C@@H]4C[C@H](F)C5=CC(=O)C=C[C@]5(C)[C@@]4(F)[C@@H](O)C[C@]3(C)[C@]2(C(=O)CO)O1`, the compound was called inactive in [1], in [2], in [3], in assay [4], in assay [5] and in assay [6]. The result in [7], in assay [8], in assay [9], in [10], in assay [11] and in assay [12] was inactive. The compound was classed as inactive in assay [13], in [14], in assay [16], in assay [17], in assay [19] and in [20]. For the same compound, in [15], the half-maximal activity concentration (AC50) is 4.27 µM (active).
Take `COC(F)(F)C(F)(C(F)(F)F)C(F)(F)F`: the outcome in assay [1], in [2], in [3], in assay [4], in assay [5] and in assay [6] was inactive. Further, the compound was classed as inactive in assay [7], in assay [8], in [9], in assay [10], in assay [11] and in assay [12]. The compound was called inactive in assay [13], in assay [14], in assay [15], in assay [16], in [17] and in assay [18]. In addition, the outcome in [19] and in assay [20] was inactive.
`C=CC=CC=CCCCCC`: the compound was called inactive in [1], in assay [2], in [3], in assay [4], in [5] and in assay [6]. Further, the call in [7], in assay [8], in assay [9], in [10], in assay [11] and in assay [12] was inactive. Moreover, the call in assay [13], in [14], in assay [15], in [16], in assay [17] and in assay [18] was inactive. For the same compound, the compound was called inactive in [19] and in assay [20].
`NC(=O)C1CO1` (stereo unspecified): the compound was called inactive in [1], in [2], in assay [3], in assay [4], in assay [5] and in assay [6]. In addition, the compound was classed as inactive in assay [7], in assay [8], in assay [9], in [10], in assay [11] and in [12]. Also, the outcome in [13], in assay [14], in [15], in assay [16], in assay [17] and in [18] was inactive. The compound was classed as inactive in assay [20].
`CCC(CO)CO`: the compound was classed as inactive in assay [1], in [2], in assay [3], in assay [4], in [5] and in assay [6]. Also, the result in assay [7], in [8], in assay [9], in assay [10], in assay [11] and in assay [12] was inactive. Moreover, the outcome in [13], in assay [14], in [15], in [16], in assay [17] and in assay [19] was inactive. Moreover, in assay [20], the outcome was inactive.
